The text below walks through data of PubChem BioAssay AID1276 (Columbia University Molecular Screening Center, 2008).

Hit rate of the full screen: of about 190,000 compounds, about 2,000 (1.1%) were called active.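 How the source made its calls: active means activation above a set limit, based on mean plus 3 SD of controls (cut at about 140% in these data); inconclusive means one replicate above the limit, the other below; inactive means the rest.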 For the sample, actives were picked, then their nearest neighbours and some compounds at random.

The nature of this assay: APP 5'UTR reporter signal increase – luciferase, SH-SY5Y cells, primary screen (AID 1276). Particulars: SH-SY5Y APP 5'UTR luciferase reporter, luminescence; at 2 µM; hits give high values; zero percent = DMSO vehicle wells.
Regarding `O=C(Nc1nc(-c2cccnc2)cs1)c1ccccc1F`, the activation is 61.5% (inactive).

As to `O=c1cc(N2CCCCC2)c(-c2ccccc2)nn1Cc1cccc(F)c1`, the activation was -6.8% (inactive). Turning to `O=C(/C=C\c1cn(-c2ccccc2)nc1-c1cccs1)N1CCOCC1`, the activation is -5.12% (inactive). Regarding `COc1ccc(-c2noc(-c3ccc(C)cc3)n2)cc1`, the activation is 38.2% (inactive).

Turning to `Cc1ccc(C(=O)OCc2nc(N)nc(Nc3ccccc3C)n2)cc1`, the activation is -2.39% (inactive). In the case of `COc1ccc(C2=NOC(COC(=O)c3ccc4ccccc4n3)C2)cc1` (centres undefined), the activation was 16.6% (inactive). Next, `O=C(Nc1ccc(N2CCOCC2)cc1)c1ccc(-c2ccccc2[N+](=O)[O-])o1`: 17.6% (inactive); `CCCCSc1nnc(-c2ccc(C)cc2)o1`: 115% (inactive); `O=C(Cc1ccc(-c2ccccc2)cc1)NC(c1ccccc1)c1ccccc1`: 12.7% (inactive). Then `Fc1ccc2nc(Nc3nc4c(s3)CCCC4)sc2c1`, with 143% (active). As for `Cc1ccc(-c2nc3ccccc3[nH]2)cc1N`, the activation was 201% (active). Turning to `COc1cc(SC)ccc1C(=O)NCCOc1ccccc1Cl`, the activation is 143% (active). Regarding `O=C(c1cc(-c2ccccc2O)on1)N1CCCC1`, the activation was 102% (inactive). Then `COC(=O)c1ccc(/C=N/N2C(C)CCCC2C)cc1` (centres undefined), with 53% (inactive); and `Cc1ccc(C(=O)NNC(=O)c2cccs2)cc1`, with 38.8% (inactive); and `Cc1ccc2cc3cc(C(=O)N4CCCCCC4)oc3nc2c1`, with 167% (active). Next, `CC(NC(=O)Nc1ccc2c(c1)OCO2)c1ccncc1` (centres undefined): 12.1% (inactive); `Cc1ccc(OCC(=O)Nc2ccc(S(=O)(=O)Nc3ccccn3)cc2)cc1`: 0.31% (inactive); `Nc1nc(-c2sc3nc4c(cc3c2N)CCCC4)nc(N2CCOCC2)n1`: 45.3% (inactive). Next, `O=C(c1cccc(S(=O)(=O)N2CCCC2)c1)N(Cc1ccco1)C1CCS(=O)(=O)C1` (centres undefined): 11.1% (inactive).

For `CCn1c(SCC(=O)Nc2ccc(C)cc2)nc2nc3c(cc2c1=O)CCCC3`, the activation is 17.6% (inactive).

As to `O=C(CSc1nc2ccccc2[nH]1)c1cccs1`, the activation was 162% (active).

Consider `O=C(CSc1ccccc1)Nc1ccc(C(=O)Nc2cccc(O)c2)cc1`, for which the activation is 37.6% (inactive).

In the case of `CC(Nc1ccccc1)c1cccnc1` (centres undefined), the activation was -12.4% (inactive).

In the case of `CCOc1ncccc1C(=O)OCc1cn2cc(Cl)ccc2n1`, the activation is -0.86% (inactive). Then `CCNc1nc(-c2cc3ccccc3o2)cs1`, with 188% (active); and `Cc1cccc(-n2ncc3c(N4CCc5ccccc54)ncnc32)c1`, with 25.5% (inactive); and `CCCCCOc1ccc(/C=C/C(=O)NCCc2nc3ccccc3[nH]2)cc1OC`, with -0.79% (inactive). Next, `Cc1ccnc(NC(=O)c2ccoc2C)c1`: 33.5% (inactive); `COc1ccc(NC(=S)N2N=CCC2c2ccccc2)cc1` (centres undefined): 180% (active); `Cc1cc(=O)oc(C)c1C(=O)N1CCCCC1`: -5.29% (inactive). Then `O=C(Nc1cccc(O)c1)c1ccc(C(=O)c2ccccc2)o1`, with 155% (active).

For the compound `O=C1CC(c2ccccc2)=NN1c1ccc([N+](=O)[O-])cc1`, the activation is -12.9% (inactive). With `Cc1cc(Br)ccc1NC(=O)C1CCCO1` (centres undefined), the activation was -29.7% (inactive). With `C=CCN(C(=O)Nc1ccc2oc(C)nc2c1)c1ccccc1`, the activation is 11.6% (inactive). Then `O=C(O)/C=C/c1cn(-c2ccccc2)nc1-c1cccs1`, with -9.09% (inactive).

On to `Cc1cc(C)c2nc(NC(=O)c3ccc4c(c3)OCO4)sc2c1`, for which the activation was -8.57% (inactive). Take `O=C(Nc1ccc(NC(=O)c2cccs2)cn1)c1ccco1`: the activation is 148% (active). Next, `Cc1ccc(-c2nc3ccccc3[nH]2)cc1NC(=O)c1sc2ccccc2c1Cl`: -3.21% (inactive); `CN1CCN(c2nc(Nc3ccc(O)cc3)nc3ccccc23)CC1`: 18.9% (inactive); `C/C(=N\Nc1nc(Nc2ccccc2)nc(N2CCOCC2)n1)c1cccs1`: -7.91% (inactive).

Take `COc1ccc(-c2nc3cc([N+](=O)[O-])ccc3o2)cc1OC`: the activation is 20.2% (inactive). For the compound `CC1CCCC(NC(=O)COC(=O)[C@@H]2CC(O)CN2S(=O)(=O)c2ccc3c(c2)OCCO3)C1C` (some centres undefined), the activation was 11.6% (inactive). Next, `O=C(NNS(=O)(=O)c1ccc(F)cc1)c1cnccn1`: 3.72% (inactive); `Cc1cc(C)nc(Nc2cc([N+](=O)[O-])ccc2C)n1`: -6.89% (inactive); `COC(=O)c1sccc1NC(=O)c1csc2c1CCCC2`: -8.07% (inactive). Next, `Cc1cc(C(=O)COC(=O)C2CC2)c(C)n1-c1ccc(F)cc1`: 145% (active); `COc1ccc(-c2csc(-c3cccs3)n2)cc1OC`: 172% (active). Next, `Cc1nc(SCC(=O)Nc2cc(C)on2)c2c3c(sc2n1)CCCC3`: -10.6% (inactive); `O=C(N/N=C/c1cc2c(cc1Br)OCO2)C1COc2ccccc2O1` (centres undefined): -5.77% (inactive); `Cc1cc(C)n(Cc2cnc(N3CCOCC3)s2)n1`: 22.6% (inactive). Regarding `CC(C)C(=O)OCC(=O)Nc1ccc2c(c1)CCC2`, the activation is 5.67% (inactive).

For `Cc1noc(C)c1/C=N/Nc1ccc2ccccc2n1`, the activation is 169% (active). Next, `CC(=O)c1ccc(S(=O)(=O)Nc2ccc(C(=O)NCC(c3ccccc3)N(C)C)cc2)cc1` (centres undefined): -1.54% (inactive); `Cc1nonc1NC(=O)CSc1nc2ccccc2cc1C#N`: 15.1% (inactive). Next, `O=C(O)c1ccc2c(c1)C(=O)N(NC(=O)c1ccc(O)cc1)C2=O`: -2.99% (inactive). Next, `CC1COc2ccccc2N1S(=O)(=O)c1ccccc1` (centres undefined): -2.45% (inactive).

On to `O=C(NNC(=S)NCc1ccco1)C(c1ccccc1)c1ccccc1`, for which the activation was 19.5% (inactive). Next, `O=C(CC1SCCNC1=O)Nc1ccc(Cl)c(Cl)c1` (centres undefined): -7.34% (inactive); `O=C1C2C3C=CC(C3)C2C(=O)N1c1ccc(-c2nc3ccccc3c(=O)o2)cc1` (centres undefined): 3.88% (inactive); `Brc1ccc(C2CC(c3ccccc3)=Nc3ccccc3N2)cc1` (centres undefined): 176% (active). Next, `Cc1cccc(N(CC(=O)Nc2ccc(-c3nc4ccc(C)cc4s3)cc2)S(C)(=O)=O)c1`: 104% (inactive). Next, `Cc1ccc(S(=O)(=O)/N=C(/Nc2ccc3[nH]c(=O)[nH]c3c2)c2ccccc2)cc1`: -13.5% (inactive); `CCn1ccnc1CN(C)Cc1nc(-c2ccc3c(c2)OCO3)no1`: 14.5% (inactive); `COc1ccc(Cc2nnc(N/N=C/c3ccccc3O)[nH]c2=O)cc1OC`: -85.9% (inactive). On to `COc1ccc(-c2[nH]nc(-c3ccccc3)c2-c2nc3ccccc3[nH]2)cc1`, for which the activation is -4.36% (inactive). Then `O=C(NCc1nnc(SCC(=O)N2CCC(Cc3ccccc3)CC2)o1)c1ccco1`, with -6.49% (inactive); and `Cc1cc(NC(=O)CSc2nc3c(cc2C#N)CCCCC3)no1`, with 191% (active). Then `CC(C)(C)NS(=O)(=O)c1ccc(NC(=O)NC2CCCCC2)cc1`, with -13.3% (inactive). Next, `CN1CCN(/N=C2/C(=O)Nc3ccc([N+](=O)[O-])cc32)CC1`: 13.5% (inactive).

As to `Cc1ccnc(N2CCCC(C(=O)Nc3cc(F)ccc3C)C2)n1` (centres undefined), the activation was 30.3% (inactive). For the compound `COC(=O)c1ccc(NC(=O)c2ccco2)cc1`, the activation is 120% (inactive). Next, `Cc1cccc(NC(=O)Nc2ccc3c(c2)OCO3)n1`: 137% (active); `Cc1nn(Cc2ccc(F)cc2)c(C)c1NC(=O)c1cccnc1Cl`: 10.3% (inactive); `CC1=CC=CC2=N/C(=N\S(=O)(=O)c3ccc(F)cc3F)c3ccccc3CN12`: 27% (inactive). Next, `COC(=O)c1cc2n(n1)CCCNC2=O`: -7.46% (inactive); `C/C(=N\Nc1ncc(Cl)cc1Cl)c1cccs1`: 154% (active). Then `CCN(C(=O)Cc1nc(N)n[nH]1)C1(C(=O)Nc2ccccc2)CCCCC1`, with -3.52% (inactive).

As to `COCCSc1nnc(NC(=O)c2cc(OC)c(OC)cc2[N+](=O)[O-])s1`, the activation is 5.07% (inactive). For the compound `O=C(Nc1cccc(S(=O)(=O)Nc2ccc(Cl)cc2)c1)c1ccc2c(c1)OCCO2`, the activation was -20.6% (inactive).

Take `COc1cccc(C(=O)Nc2ccc(NC(=O)c3ccco3)cn2)c1`: the activation is 25.8% (inactive).

Consider `CC(=O)n1cc([C@@H]2C=C(C(=O)N3CCN(Cc4ccc5c(c4)OCO5)CC3)O[C@H](OCc3ccc(CO)cc3)C2)c2ccccc21`, for which the activation is -22.2% (inactive).

As for `Clc1ccc(Nc2nc(-c3cccs3)cs2)nc1`, the activation was 135% (active).

Regarding `Cc1cnc(C(=O)N2CCCC(C(=O)c3ccc(C(F)(F)F)cc3)C2)cn1` (centres undefined), the activation was 23% (inactive). `COc1ccc(C(=O)Nc2nncs2)c(OC)c1`: the activation is 31.6% (inactive). Turning to `CC(C)N1CCC(NC(=O)Nc2ccccc2)CC1`, the activation is 15.8% (inactive).

With `COc1ccc(C(=O)/C=C/Nc2ccccn2)cc1`, the activation was 134% (inactive). Then `Cc1cccc(C)c1Nc1nnc(SCC(=O)Nc2sccc2C#N)s1`, with -9.91% (inactive); and `COc1ccc(Sc2nc(-c3ccccc3)ncc2OC)cc1`, with -14% (inactive); and `CCCC1(C(=O)OC)NC(c2ccco2)C2C(=O)N(C)C(=O)C21` (centres undefined), with 9.69% (inactive). Then `COc1ccc(/C=N/N=C/c2c[nH]c(=O)c(C#N)c2Nc2ccccc2)cc1`, with -8.9% (inactive); and `c1ccc(Nc2nc(-c3ccncc3)cs2)nc1`, with 158% (active).

Consider `CCC(C)NCC(=O)Nc1ccc([N+](=O)[O-])cc1C(=O)Nc1ccccc1F` (centres undefined), for which the activation is -0.05% (inactive). Next, `CC(O)C(NS(=O)(=O)c1ccc(Cl)cc1)C(=O)OCc1cc([N+](=O)[O-])cc2c1OCOC2` (centres undefined): 22.7% (inactive); `O=C(O)c1ccc(N/N=C/c2cn(-c3ccccc3)nc2-c2cccs2)cc1`: 140% (active); `CC(NC(=O)COC(=O)c1cc(=O)[nH]c2ccccc12)c1ccccc1` (centres undefined): -4.94% (inactive). Then `COc1ccc2nc(Nc3nc(-c4cc5ccccc5oc4=O)cs3)sc2c1`, with 33% (inactive); and `CC(NCc1nc2ccccc2n1C)C12CC3CC(CC(C3)C1)C2` (centres undefined), with 9.64% (inactive). Take `COc1ccccc1/C=N\Nc1cc(C)nc(-n2nc(C)cc2C)n1`: the activation was -3.23% (inactive). On to `N=C1C(c2nc3ccccc3s2)=C(O)CN1NC(=O)c1ccc([N+](=O)[O-])cc1`, for which the activation is 150% (active). Next, `CCCC1NC(=S)NC(C)=C1C(C)=O` (centres undefined): -10.8% (inactive); `COc1ccc(C2CC(c3ccccc3)=NN2C(=O)COC(=O)COc2ccccc2)cc1` (centres undefined): 0.61% (inactive). Next, `COc1ccc(-c2csc(Nc3ccccn3)n2)cc1`: 205% (active). Turning to `CN(C)S(=O)(=O)c1ccc2oc(SCC(=O)Nc3ccccc3F)nc2c1`, the activation is 135% (active).
